In PubChem BioAssay AID1347416 (National Center for Advancing Translational Sciences (NCATS), 2020):
About 1,600 (39%) of roughly 4,100 compounds were called active. Roughly 25% stayed inconclusive and do not appear here. The list shows a part of the results. Unmarked numbers belong to inactive results. The call rests on the fitted dose curve; in most records, active means well fitted inhibition curve with a large enough effect; inconclusive means small, poorly fitted or top-dose-only effect; inactive means no such curve, though single readings can be large or run the other way.

test: qHTS Validation assay for Inhibitors of Plasmodium falciparum Dd2 growth in vitro; further: nearly all actives have a fitted effect of over 70% in size; details: P. falciparum Dd2 in RBCs, SYBR Green growth, 72 h; series mostly up to 28.7 µM; activity change, negative = inhibition: at the top concentration
Text: Malaria, a parasitic disease spread to humans through the bite of a Plasmodium infected Anopheles mosquito, continues to be a global health burden affecting millions of people, with an estimated 228 million cases and 405,000 deaths in 2018. Concerns about safety and limitations of current antimalarial treatments strongly emphasize the need to develop new therapeutic options. The scarce number of chemotypes and validated drug targets with efficacy against the liver stage, have hindered development of new antimalarials. To address this, a chemoprophylactic drug discovery effort was conducted through a combined phenotypic high-throughput asexual blood stage and liver stage screen, providing a robust foundation to identify liver-stage active lead chemotypes. Compounds were initially screened against Plasmodium falciparum Dd2 strain parasites using a in vitro SYBRGreen-1 based 72 hr proliferation assay to identify novel chemotypes to advance to liver stage assays. NIH/NCATS Early Translation Branch Assay Submitter (PI): Anton Simeonov Ph.D.
[…] Assay Protocol: PROTOCOL TABLE (as described by Inglese et al., 2007) SEQUENCE No. (e.g., 1, 2, 3, etc.); PARAMETER (e.g., Cells, Incubation, Reagent, etc.); VALUE; DESCRIPTION SEQUENCE, Parameter, Description 1; Reagent; 3 uL complete malaria growth medium, 1536 TC treated Black clear bottom plate 2; Controls; 23 nL positive control artesunate (300 nM final) to column 1; Neutral control DMSO to columns 2-4 3; Compound; 23 nL of compounds in dose response concentration (29 uM to 0.5 nM final) 4; Reagent; 5 uL malaria infected red blood cells (2.5% hematocrit final, 0.3% parasitemia 5; Time; 72 hours at 37C (5% O2, 5% CO2, 90% N2; 95% Rh) 6; Reagent; 2 uL lysis buffer/SYBRGreen-1, 25 sec shake immediately following dispense 7; Time; ~16 hours at 37C (5% O2, 5% CO2, 90% N2; 95% Rh) 8; Detector; EnVision (PerkinElmer) bottom read at 485/14nm excitation and 535/25 nm emission NOTES (numbers refer to sequence above): 1; Complete Malaria Growth Media: 1X RPMI-1640 w/L-glutamine, 5.5g/L Albumax II, 367 uM Hypoxanthine, 25 mM HEPES, 0.25% Sodium Bicarbonate, 35 uM Gentamicin sulfate 2; Controls were added using the Kalypsis Pintool (Wako USA) equipped with 1536 pinhead 3; Compounds were added in a 7-point, titration with a high final concentration of 29 uM by Pintool from seven inter-plate titrations of library plates and two DMSO control plates at the beginning and end (see Yasgar et al., 2008). 4; Red blood cells infected with Plasmodium falciparum Dd2 parasites were used. 6; Lysis buffer: 20 mM Tris-HCl, 10 mM EDTA, 0.16% Saponin, 1.6% Triton-X, 10X SYBR Green. REFERENCE: Inglese J, Shamu CE, Guy RK. 2007. Reporting data from high-throughput screening of small-molecule libraries. Nat Chem Biol. doi:10.1038/nchembio0807-438 Yasgar A, Shinn P, Jadhav A, Auld D, Michael S, Zheng W, Austin CP, Inglese J, Simeonov A. 2008. Compound Management for Quantitative High-Throughput Screening. J Lab Autom 13:79-89. doi:10.1016/j.jala.2007.12.004
On the % scale 0 is the no-effect control and ±100 the full control effect; potency means the concentration at half of the fitted maximal effect.

SMILES	activity change, negative = inhibition	Potency
CN(CC1CCOCC1)S(=O)(=O)c1ccc(C(F)(F)F)cc1	-9.41%	
COC1C(=O)N(c2cccc(F)c2)C12CCN(C(=O)c1cc3ccccc3[nH]1)CC2 (centres undefined)	-71.7%	
CCCNC(=O)N1CC[C@@H]2[C@H]1C(=O)N(c1cccc(F)c1)C(=O)N2Cc1cccs1	-10.5% [at 43.1 µM]	
COC[C@@H]1CN(Cc2ccc(OC)c(C)c2)C[C@H]1C(=O)N(C)C	5.52%	
O=C(c1cc(F)ccc1F)N1CC(c2nnc(-c3ccncc3)o2)C2(CCOCC2)C1 (centres undefined)	59.8%	
CCOc1ccc(C(C)NC(=S)NC2CCCCC2)cc1OCC (centres undefined)		211 nM (active)
CC(C)CNC(=O)CN1CN(c2ccccc2)C2(CCN(C(=O)NC3CCCCC3)CC2)C1=O		15000 nM (active)
COc1ccc(C(=O)N[C@@H]2CCC[C@@H]2C(=O)NC(C)C)cc1	-18.7%	
CCCCCn1c(=N)n(CC(O)COc2cccc(C)c2)c2ccccc21 (centres undefined)		2110 nM (active)
CCCn1cnnc1CNC(=O)CC1C(=O)NCCN1Cc1ccoc1 (centres undefined)	81.8%	
COc1ccccc1Nc1cnc2ccc(-c3ccc(F)cc3)nn12		6850 nM (active)
COc1ccc(S(=O)(=O)N2CCN(C(=O)c3cc(-c4ccccc4OC)n[nH]3)CC2)cc1	12.6%	
COc1cccc2c(=O)n(CC(=O)NCCc3ccccc3)ccc12	35.5%	
CCN(CC)c1ccc(-n2nc3cc(C)c(NC(=O)c4ccccc4F)cc3n2)cc1	-28.1%	
CCC(C)NC(=O)C1COC2(CCN(C(=O)c3cccc(Cl)c3)CC2)N1C(=O)c1ccccc1C (centres undefined)	-20%	
CCCNC(=O)c1ccc(N2CCC3(CC2)CC(c2cccc(Br)c2)=NO3)c(NC(=O)c2ccco2)c1		2990 nM (active)
CCN(CC)CCn1c(=N)n(CC(O)COc2ccccc2C)c2ccccc21 (centres undefined)		3350 nM (active)

SMILES	activity change, negative = inhibition	Potency
CC1CCN(C(=O)CSc2nc(-c3ccc(C(C)C)cc3)no2)CC1		1190 nM (active)
COC(=O)CSc1nc2c(c(-c3ccco3)c1C#N)CCCC2	10.9%	
Cc1nn(C)cc1CN(C)C(=O)CC12CC3CC(CC(C3)C1)C2	21.6%	
O=C(Nc1ccc([N+](=O)[O-])cc1)Nc1nc(-c2ccc(Cl)s2)cs1		2990 nM (active)
CN1CC2(CCN(S(=O)(=O)c3ccc(C#N)cc3)CC2)CC1C(=O)N1CCOCC1 (centres undefined)	1.39%	
Cc1ccc(CNC(=O)c2ccc(N3CCC4(CC3)CC(c3cccc(Br)c3)=NO4)c(NC(=O)c3ccco3)c2)cc1		8410 nM (active)
CCCS(=O)(=O)c1nc(S(=O)(=O)c2ccc(C)cc2)c(NCCCOC(C)C)s1		2110 nM (active)
O=C(CCc1nc2ccccc2s1)N1CCC(c2nc(C3CCOCC3)no2)CC1	-6.71%	
CCOc1ccccc1CN1CCCN(Cc2ccncc2)C(c2ccccc2)CC(=O)NCC1 (centres undefined)		6680 nM (active)
CN(C1CCc2nn(CC3CC3)c(=O)n2CC1)S(=O)(=O)c1cccs1 (centres undefined)	9.65%	
CCn1nc(C)c(-c2cc(C(=O)N3CCc4nc5cc(-c6ccccc6)[nH]n5c(=O)c4C3)no2)c1C	-11.4%	
N=c1n(CCN2CCCCC2)c2ccccc2n1CC(O)COc1ccc(Cl)cc1Cl (centres undefined)		4220 nM (active)
Cc1nn(-c2cccc(Br)c2)c(C)c1[C@@H]1C=C[C@@H](NC(=O)c2cccs2)C1	-11.6%	
O=C(Nc1nc(-c2ccccn2)cs1)c1cccc(S(=O)(=O)N2CCOCC2)c1		5960 nM (active)
Cc1ccc(CNC(=O)N2CCCCCNC(=O)CC2c2ccccc2)cc1 (centres undefined)	0%	
Cc1ccc(C2Cn3nnc(-c4noc(CNC(=O)c5ccccc5)n4)c3CO2)cc1 (centres undefined)	2.54%	
CCC(C)NC(=O)N1CC(Oc2ccc(-c3noc(C4CCOCC4)n3)cc2)C1 (centres undefined)	-7.58%	
